# The sample as a whole holds a higher share of hits than the screen did.
# Giardia FBPA inh = Giardia lamblia aldolase inhibition; Potency, µM (doses to about 59.6 µM), without a hit: at the top dose activity, negative = inhibition, most hits filed as inhibitors; 290,000 compounds, 0.71% hits; AID 2451; purified Giardia FBPA; A8B2U2; also: potency is read from the fitted curve at half-maximal effect; % is scaled to controls: 0 for no effect and ±100 for the full control effect; nearly all actives have a fitted effect of over 55% in size
#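 40 nM FBPA preincubated 10 min at RT with compound (up to 57.5 uM final), then substrate plus GAPDH/TPI/NAD/arsenate coupling and diaphorase/resazurin added. Fluorescence read after 20 min at RT, 525/598 nm.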
# Cycloheximide cs = counter-screen for Shiga toxin inhibitors: cycloheximide protein synthesis inhibition. cell reporter, cycloheximide protein synthesis inhibition counterscreen. max response, %. AID 2314. 300,000 compounds, 12% hits; in the data active = max response mostly above about 13%, no sharp cut-off; inactive = mostly below about 14%; also: read at 38.3 µM for the half of the compounds with a filed dose; 0% is about no effect
# Shiga inhibitor = Shiga toxin inhibition; Vero cells, Shiga toxin protein synthesis inhibition reporter; inhibition, % at 38.7 µM; 290,000 compounds, 9.2% hits; in the data active = inhibition mostly above about 28%, no sharp cut-off; inactive = mostly below about 43%; also: 0% is about no effect
# TbPYK inhibitor = blocks Trypanosoma brucei pyruvate kinase; TbPYK enzyme, Kinase-Glo Plus ATP luminescence, 45 min; Potency, µM (top dose mostly 76.8 µM), without a hit: top-dose activity, negative = inhibition, most hits filed as inhibitors; 410,000 compounds, 0.12% hits; AID 624173; also: potency is read from the fitted curve at half-maximal effect; % is scaled to controls: 0 for no effect and ±100 for the full control effect; nearly all actives have a fitted effect of over 50% in size
#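 ADP (130 uM final) triggers the TbPYK reaction after compound addition; incubation is 45 min at room temperature. Kinase-Glo Plus is then added and luminescence imaged. Normalized data are fitted to concentration-effect curves.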
# Sm TGR inh = inhibitors of Schistosoma mansoni thioredoxin glutathione reductase; purified TGR, DTNB reduction, TNB absorbance 405 nm; Potency, µM (highest dose often 114 µM), inactives show top-dose activity change, negative = inhibition, usual class: inhibitors; 360,000 compounds, 3% hits; also: potency is read from the fitted curve at half-maximal effect; % is scaled to controls: 0 for no effect and ±100 for the full control effect; nearly all actives have a fitted effect of over 60% in size
#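 First, TGR (20 nM dispensed) and NADPH were mixed with compound. Second, a 15 min room-temperature incubation followed. Third, further NADPH and then DTNB were added to start the reaction. Finally, TNB absorbance was monitored kinetically.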
# LmPK inh = inhibitors of Leishmania mexicana pyruvate kinase. 290,000 compounds, 0.37% hits. purified LmPK, Kinase-Glo ATP luminescence, 1 h. Potency, µM (highest dose often 57.5 µM), for the others: at the top dose activity change, negative = inhibition, usual class: inhibitors; also: potency is read from the fitted curve at half-maximal effect; % is scaled to controls: 0 for no effect and ±100 for the full control effect
# Target sequence (Q27686 whole entry, looked up): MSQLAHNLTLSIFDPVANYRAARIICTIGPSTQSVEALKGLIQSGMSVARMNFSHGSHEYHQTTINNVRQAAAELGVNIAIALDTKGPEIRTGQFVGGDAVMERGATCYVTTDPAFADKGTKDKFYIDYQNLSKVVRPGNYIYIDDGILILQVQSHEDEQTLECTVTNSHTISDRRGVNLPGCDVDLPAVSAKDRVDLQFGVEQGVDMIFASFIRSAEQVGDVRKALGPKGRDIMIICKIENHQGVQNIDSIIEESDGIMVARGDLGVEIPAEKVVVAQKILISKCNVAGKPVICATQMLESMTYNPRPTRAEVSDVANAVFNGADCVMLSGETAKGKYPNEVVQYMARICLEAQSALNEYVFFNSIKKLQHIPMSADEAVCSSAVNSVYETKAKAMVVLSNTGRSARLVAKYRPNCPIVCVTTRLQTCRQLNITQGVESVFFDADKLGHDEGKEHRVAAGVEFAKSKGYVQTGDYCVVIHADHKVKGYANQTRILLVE
#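 Purified LmPK (0.1 nM) with 0.5 mM PEP and 0.1 mM ADP in imidazole buffer pH 7.2 with MgCl2/KCl, 1 h at room temperature. ATP formed was read by luciferase luminescence and normalized to no-enzyme and uninhibited controls.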
# Numbers without * were called inactive; ? = inconclusive; · = not tested or not shown; + = active, no number; [ ] = dose if it differs, or a comment. Unless noted, calls follow the shape of the dose curve; as a rule, active = well fitted curve in the direction sought with a large enough effect; inconclusive = small, poorly fitted or top-dose-only effect, or another doubt; inactive = no such curve, though single readings can be large; an effect the other way counts as inactive or inconclusive.
SMILES,Giardia FBPA inh,Cycloheximide cs,Shiga inhibitor,TbPYK inhibitor,Sm TGR inh,LmPK inh
COc1cccc(-n2nnnc2SCC(=O)NCc2ccco2)c1,-3%,4,-1,-1%,50µM*,5%
c1ccc(CNc2ncnc3nc[nH]c23)nc1,-1%,0,4,0%,1%,-2%
CC(=O)OCC1=C(C(=O)O)N2C(=O)C(NC(=O)Cn3nc(C(F)F)c(Cl)c3C)C2SC1 (configuration not stated),-8%,-2,-10,-1%,22µM*,-2%
O=C(NCCc1ccc(Cl)cc1)c1ccc(CSCc2ccccc2Cl)o1,·,·,·,5%[15.4 µM],-21%,·
CN1CCN(c2ncc3nc(-c4cccc(C#N)c4)c(=O)n(C)c3n2)CC1,-6%,·,·,·,·,·
Cn1ccc(NC(=O)Nc2ccc(Cl)cc2Cl)n1,-2%,51*,22*,7%,-8%,-3%
Cc1ccc(C(O)C2=CCCC2=O)cc1 (configuration not stated),1%,·,·,·,·,·
CC(=O)N(C)c1nnc(-c2cnccn2)s1,·,-2,-23,-1%,-32%,-1%
COc1cc(CNCC(C)C)c(Br)cc1OCC(=O)NCc1ccccc1,-7%,-3,-12,-2%,28µM*,6%
CCCC(CNC(C)=O)(C1=CCCCC1)c1ccccc1 (configuration not stated),·,·,·,-6%,·,·
CC(=O)OCC1=C(C(=O)O)N2C(=O)C(NC(=O)CCn3nc(C(F)(F)F)c(Br)c3C3CC3)C2SC1 (configuration not stated),13%,-2,23,-3%,22µM*,0%
COc1ccccc1/C=N/NC(=O)c1ccc(N(C)S(=O)(=O)c2ccccc2)cc1,-10%,-9,-9,-25%,-2%,9%
COc1ccc(C(=O)Nn2c(SCc3cccc([N+](=O)[O-])c3)nc3ccccc3c2=O)cc1,0%,61*,114*,-11%,22%,-7%
CN(C)C(CNC(=O)CCc1c[nH]c2ccccc12)c1ccccc1 (configuration not stated),-4%,0,4,7%,-18%,-7%
CN(C)c1ccc(N2CN=C3SCC(=O)N3C2)cc1,?,86*,98*,-19%,?,-12%
Cc1ccc2c(c1)c(N1CCCC1=O)c(C(=O)Nc1ccc(F)cc1F)n2C,·,·,·,-1%,-1%,·
CNC(=O)c1c(Cl)cnn1-c1ccc(C)cc1,1%,21*,55*,-4%,17%,-5%
C=CCc1ccccc1OCCn1nnc2ccccc21,1%,8,·,-2%,1%,6%
O=C(OCc1nnc(-c2ccccc2)o1)c1ccc2ccccc2n1,0%,12*,26*,-10%,4%,-4%
COc1ccc(C2c3[nH]c4ccccc4c3CCN2C(=O)Cc2nonc2C)c(F)c1 (configuration not stated),-20%,37*,109*,2%,-3%,6%
COc1ccc(C(=O)NC2CCCCC2)cc1S(=O)(=O)N1CCOCC1,3%,-6,-14,9%,7%,0%
CC1CCN(C(=S)NCCc2ccccc2)CC1,-1%,30*,82*,-4%,-24%,4%
O=C(OC1CCCCC1)c1ccc(NC(=O)c2ccco2)cc1,0%,36*,61*,1%,-19%,2%
CC(=O)NC(CC(=O)Nc1ccc2c(c1)OCCO2)c1ccccc1 (configuration not stated),12%,20*,52,-8%,13%,1%
O=C(Nc1cccnc1)Nc1ccc(F)c(Cl)c1,3%,15*,26,-13%,21%,-4%
SMILES,Giardia FBPA inh,Cycloheximide cs,Shiga inhibitor,TbPYK inhibitor,Sm TGR inh,LmPK inh
CC(CCc1ccccc1)NC(=O)COC(=O)c1ccc(NC(=O)CC#N)cc1 (configuration not stated),-3%,-7,-2,-6%,1%,10%
CC(=O)Nc1cccc(NC(=O)Cc2nc(-c3ccccc3)sc2-c2ccc(C)cc2)c1,-7%,20*,130*,-1%,0%,-3%
O=C(CSc1nc2ccccc2nc1Cc1ccc(Cl)cc1)Nc1ccc2c(c1)OCO2,·,·,·,-3%,-2%,·
CC(N)c1csc(Nc2ccc(C(=O)NCCO)cc2)n1 (configuration not stated),·,·,·,2%,·,·
C=C(C)[C@]12C[C@@H](C)[C@@]34OC(Cc5ccccc5)(O[C@@H]1[C@@H]3C=C(COC(=O)Cc1cc(OC)c(O)cc1I)C[C@]1(O)C(=O)C(C)=C[C@@H]41)O2,-13%,36,27,·,·,·
CCN(C(=O)c1coc(=O)c(Br)c1)c1ccc2c(c1)OCO2,?,27*,86*,?,45µM*,-1%
Cn1nc(C(=O)Nc2nc3ccccc3[nH]2)c2ccccc2c1=O,-25%,29*,33,0%,-19%,-1%
O=C(CNC(=O)c1ccccc1)OCCCOC(=O)CNC(=O)c1ccccc1,·,-3,-12,-10%,?,-6%
Nc1nc(NC(=O)c2ccc(Cl)cc2)nn1-c1ccccc1,11%,17*,33,3%,0%,5%
Cn1c(=O)c2cc(S(=O)(=O)NC(Cc3ccccc3)C(=O)NCc3ccco3)ccc2n(C)c1=O (configuration not stated),8%,9,21,-6%,40µM*,6%
COC(CNC(=O)c1ccc2c(c1)nc(C)n2-c1cccc(C)c1)OC,4%,-1,-5,-23%,-2%,12%
O=C1NC2(C=Cc3c(ccc4ccccc34)O2)Oc2ccccc21 (configuration not stated),-2%,31*,84*,5%,-19%,-5%
O=C(COc1ccc(/C=N/NC(=O)c2cc3ccccc3o2)cc1Br)Nc1ccccc1,-5%,53*,112*,1%,-18%,-1%
CCC(=O)Nc1nc(-c2ccc3c(c2)OCCO3)cs1,-3%,31*,+,-2%,-6%,-1%
Cc1ccccc1C(=O)Nc1sc2c(c1C(=O)N1CCCCC1)CCC(C)C2 (configuration not stated),·,·,·,-1%,-1%,·
Cc1cc(C)c(C)c(OCCOCCN2CCN(C)CC2)c1,14%,9,-6,4%,3%,-4%
Cc1noc(C(=O)Nc2ccc3c(c2)OCO3)c1Cl,-21%,37*,79*,-2%,1%,-13%
NC(N)=NN=C(c1ccc(F)cc1)c1ccc(C(F)(F)F)cc1,·,·,·,-5%,·,·
O=C(CNC(=O)c1ccc(Br)o1)NCC1CCCCC1,·,·,·,0%,-7%,·
CN(/N=C/c1ccco1)C1=NS(=O)(=O)c2ccccc21,0%,4,9,-5%,0%,2%

# Assay outcomes from PubChem.
